The subject of test [1] is Human papillomavirus type 1a protein E7 (residues 44-93). Description: HPV1a E7 fragment binders on microarrays, primary screen, biochemical, small-molecule microarray, residues 44-93, 635 nm fluorescence (AID 1108).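 Further: E7 fragment applied at 1 µg/mL in TBST for 1 h at 4 C; score combines spot fluorescence with its signal to noise ratio.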 Particulars: small-molecule microarray binding, fluorescence 635 nm; higher = more signal.
Test [2] is described as follows: modulators of HCV replicon luciferase signal, primary screen, HCV replication inhibitor project, Huh7 cells, luciferase reporter (AID 1109).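 Further: huh7 hepatoma cells harbouring a luciferase neomycin HCV replicon reporter; luciferase luminescence as measure of HCV replicon replication; test concentration not given here.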 Conditions: 48 h, higher = more signal.
The target in test [3] is Left-right determination factor 2 (Homo sapiens) (UniProt O00292). Description: LEFTY2 binders on small-molecule microarrays, primary screen, biochemical, small-molecule microarray, 635 nm fluorescence scan (AID 1110). Conditions: LEFTY2 binding, higher = more signal.
Test [4] deals with Calmodulin-1 (Homo sapiens) (UniProt P0DP23). Description: CALM1 binders on microarrays, EGTA buffer, profiling panel, biochemical, small-molecule microarray, Cy5-labelled CALM1 (AID 1111).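 Further: labelled calmodulin applied in Tris saline Tween buffer holding calcium plus EGTA and DTT.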 Particulars: Cy5-CALM1 binding fluorescence, higher = more signal.
Test [5] has the same target. Briefly: calcium-bound CALM1 binders on microarrays, profiling panel, artefact control for SMM control-protein annotation, biochemical, small-molecule microarray, Cy5-labelled CALM1, plus calcium (AID 1112).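 Further: score merges spot fluorescence with signal to noise from triplicate slides.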 Conditions: Cy5-CALM1 binding fluorescence, higher = more signal.
The nature of test [6]: small-molecule microarray binders of probe aWnt5a, primary screen, biochemical, biotinylated probe, 635/667 nm fluorescence (AID 1113).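 Further: score merges 667 nm fluorescence intensity with signal-to-noise per printed feature.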 Particulars: higher = more signal.
The nature of test [7]: small-molecule microarray binders of probe aShh, primary screen, biochemical, biotinylated probe, 635/667 nm fluorescence (AID 1114).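 Further: probe is biotin-labelled aShh protein from a stem cell growth factor screen; measures binding of labelled protein to compounds printed on the slide; score merges feature fluorescence at 667 nm with signal-to-noise.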 Particulars: higher = more signal.
Test [8] in a line: small-molecule microarray binders of probe aNog, primary screen, biochemical, biotinylated probe, 635/667 nm fluorescence (AID 1115).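 Further: probe is biotinylated aNog protein used at 0.15 µg/mL for 1 h at 4 C; z-score combines 667 nm fluorescence of each spot with its signal to noise.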 Conditions: higher = more signal.
Test [9] has as its target Torsin-1A-interacting protein 1 (Homo sapiens) (UniProt Q5JTV8). Description: LAP1 binders from COS7 cell lysate, primary screen, small-molecule microarray, 635/667 nm fluorescence (AID 1116). Conditions: COS7-hLAP1 lysate binding, 635 nm fluorescence, higher = more signal.
In test [10] the target is Alpha-bungarotoxin (Bungarus multicinctus) (UniProt P60615). Description: alpha-bungarotoxin binders on microarray, profiling panel, artefact control for SMM control protein annotation, biochemical, small-molecule microarray, Alexa647 label, 635/667 nm fluorescence (AID 1117). Particulars: alpha-BTX-A647 binding fluorescence, higher = more signal.
Test [11] addresses Albumin (Bos taurus) (UniProt P02769). Briefly: bovine serum albumin binders on microarray, profiling panel, artefact control for SMM control protein annotation, biochemical, small-molecule microarray, Alexa647 label, 635/667 nm fluorescence (AID 1118).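 Further: score merges 667 nm emission intensity and signal-to-noise per printed compound spot.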 Conditions: BSA-A647 binding, fluorescence 635 nm, higher = more signal.
The nature of test [12]: small-molecule microarray binders of probe aXIP, primary screen, biochemical, NeuroSMM set, 635/667 nm fluorescence (AID 1119).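 Further: probe is the protein aXip251-270 applied at 1 µg/mL to compound-printed slides; binding of probe to printed compounds measured as 667 nm fluorescence plus signal to noise.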 Particulars: higher = more signal, called active from +8 up or from −8 down.
A short description of test [13]: small-molecule binders of probe aNOTCH3, primary screen, biochemical, small-molecule microarray, 635/667 nm fluorescence (AID 1120).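 Further: probe is a biotin-tagged antibody raised against NOTCH3 rather than NOTCH3 protein; score merges spot fluorescence near 667 nm with spot signal to noise.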 Particulars: higher = more signal.
The nature of test [14]: small-molecule binders of probe aNOTCH2, primary screen, biochemical, small-molecule microarray, 635/667 nm fluorescence (AID 1121).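 Further: score merges feature fluorescence read at 667 nm with its signal to noise.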 Conditions: higher = more signal.
Test [15] has as its target Carbonic anhydrase 2 (Homo sapiens) (UniProt P00918). Briefly: CAII small-molecule binders, profiling panel, biochemical, small-molecule microarray, Alexa647-labelled CAII (AID 1122). Conditions: CAII-A647 binding fluorescence, higher = more signal.
A short description of test [16]: COS7 lysate on small-molecule microarray, probe aHis, 635 nm (AID 1123).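 Further: z-score combines 667nm fluorescence intensity with signal-to-noise per printed compound spot.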 Particulars: COS7 cell lysate, fluorescence, higher = more signal.
A short description of test [17]: compound binding in COS7 lysate, probe aLAP1, primary screen, cell lysate, small-molecule microarray (AID 1124).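 Further: lysate comes from COS7 cells expressing LAP1 and is applied at 0.3 µg/mL; score merges spot fluorescence near 667 nm with signal-to-noise over triplicate slides.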 Conditions: probe aLAP1, fluorescence, higher = more signal.
For test [18], the system named is Sam68 (KHDRBS1). Description: Sam68 small-molecule binders, primary screen, biochemical, small-molecule microarray, 635 nm fluorescence (AID 1125).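 Further: score merges 667 nm channel intensity with signal to noise over triplicate slides.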 Conditions: small-molecule microarray binding, higher = more signal.
The test system of test [19] is Chordin-like protein 2 (CHRDL2). Description: CHRDL2 small-molecule binders, primary screen, biochemical, small-molecule microarray, 635 nm fluorescence (AID 1126).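 Further: printed compound slides probed with Chrdl2 protein at 4 µg/mL for 1 h at 4 C; score merges 667 nm emission intensity with signal to noise over three replicate slides.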 Conditions: small-molecule microarray binding, fluorescence 635 nm; higher = more signal.
Test [20] addresses Concanavalin-A (Canavalia ensiformis) (UniProt P02866). Description: ConA small-molecule binders, primary screen, artefact control for SMM control protein annotation, biochemical, small-molecule microarray, Alexa647 label, 635 nm (AID 1127).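 Further: z combines 667 nm emission intensity with signal-to-noise across three replicate slides.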 Particulars: ConA-A647 binding fluorescence, higher = more signal.

The structures appear in SMILES notation. Activity calls are given as the source filed them.

Sequence of Alpha-bungarotoxin (Bungarus multicinctus) (P60615 whole entry, looked up): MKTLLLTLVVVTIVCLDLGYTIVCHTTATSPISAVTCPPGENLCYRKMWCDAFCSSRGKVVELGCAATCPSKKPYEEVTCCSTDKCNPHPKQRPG
Sequence of Albumin (Bos taurus) (P02769 whole entry, looked up): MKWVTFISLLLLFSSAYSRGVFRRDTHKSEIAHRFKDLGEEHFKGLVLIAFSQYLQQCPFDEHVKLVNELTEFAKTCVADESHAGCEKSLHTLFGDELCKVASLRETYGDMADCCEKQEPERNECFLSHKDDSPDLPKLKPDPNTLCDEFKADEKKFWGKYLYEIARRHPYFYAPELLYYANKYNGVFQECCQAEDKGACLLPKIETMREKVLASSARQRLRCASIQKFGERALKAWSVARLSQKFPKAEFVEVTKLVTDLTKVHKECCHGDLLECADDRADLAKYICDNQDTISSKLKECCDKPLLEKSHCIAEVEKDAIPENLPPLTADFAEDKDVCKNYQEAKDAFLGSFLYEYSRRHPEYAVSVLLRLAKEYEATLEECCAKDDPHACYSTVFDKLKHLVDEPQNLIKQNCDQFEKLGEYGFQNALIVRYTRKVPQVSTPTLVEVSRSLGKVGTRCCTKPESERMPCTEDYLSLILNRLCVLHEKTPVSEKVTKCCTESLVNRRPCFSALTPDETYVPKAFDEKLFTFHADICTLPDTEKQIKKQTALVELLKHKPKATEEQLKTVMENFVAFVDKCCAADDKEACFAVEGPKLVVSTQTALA
Sequence of Left-right determination factor 2 (Homo sapiens) (O00292 whole entry, looked up): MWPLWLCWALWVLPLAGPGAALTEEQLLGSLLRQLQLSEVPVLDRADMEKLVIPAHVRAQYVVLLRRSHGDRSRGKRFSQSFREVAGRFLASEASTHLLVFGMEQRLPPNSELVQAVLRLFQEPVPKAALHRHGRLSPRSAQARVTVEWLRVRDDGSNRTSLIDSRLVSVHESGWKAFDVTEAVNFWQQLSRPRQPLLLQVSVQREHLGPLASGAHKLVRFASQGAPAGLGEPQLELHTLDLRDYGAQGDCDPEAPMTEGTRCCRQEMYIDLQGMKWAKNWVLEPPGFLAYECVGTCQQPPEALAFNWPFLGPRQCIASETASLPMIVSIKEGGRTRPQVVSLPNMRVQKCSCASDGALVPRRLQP
Sequence of Concanavalin-A (Canavalia ensiformis) (P02866 whole entry, looked up): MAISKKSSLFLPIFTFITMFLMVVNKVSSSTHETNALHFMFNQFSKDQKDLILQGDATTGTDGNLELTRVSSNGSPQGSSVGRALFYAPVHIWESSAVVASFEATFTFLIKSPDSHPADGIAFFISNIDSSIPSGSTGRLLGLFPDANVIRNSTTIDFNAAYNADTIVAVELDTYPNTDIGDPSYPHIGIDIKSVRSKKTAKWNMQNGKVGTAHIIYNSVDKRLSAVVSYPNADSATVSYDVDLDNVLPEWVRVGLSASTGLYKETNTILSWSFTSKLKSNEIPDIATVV
Sequence of Torsin-1A-interacting protein 1 (Homo sapiens) (Q5JTV8 whole entry, looked up): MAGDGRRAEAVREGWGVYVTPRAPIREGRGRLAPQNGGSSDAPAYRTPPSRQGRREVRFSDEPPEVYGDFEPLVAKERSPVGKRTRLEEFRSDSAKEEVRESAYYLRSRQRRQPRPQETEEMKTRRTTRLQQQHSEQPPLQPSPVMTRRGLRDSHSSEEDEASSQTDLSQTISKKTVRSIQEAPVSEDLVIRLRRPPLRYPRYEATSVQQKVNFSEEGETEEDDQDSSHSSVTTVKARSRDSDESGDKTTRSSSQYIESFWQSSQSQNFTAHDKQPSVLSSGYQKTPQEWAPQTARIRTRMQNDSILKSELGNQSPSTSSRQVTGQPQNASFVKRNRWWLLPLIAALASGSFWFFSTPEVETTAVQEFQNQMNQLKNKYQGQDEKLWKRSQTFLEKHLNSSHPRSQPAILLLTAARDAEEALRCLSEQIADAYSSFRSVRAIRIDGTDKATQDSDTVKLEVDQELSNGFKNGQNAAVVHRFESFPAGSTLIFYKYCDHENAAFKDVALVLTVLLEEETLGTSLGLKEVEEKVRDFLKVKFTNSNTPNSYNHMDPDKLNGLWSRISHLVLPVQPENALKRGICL

`C[N+](C)(C)CCCCNC(=O)[C@H]1C[C@H]2C(=O)N3CCC[C@H]3C(=O)N2[C@H]1c1ccc(O)cc1`: the composite z-score is 0.257 in test [1]; 1.28 in [3]; -0.546 in test [4]; -0.368 in [5]; -0.0236 in [6]; -0.0146 in test [7]. The composite z-score is -0.0662 in test [8]; 2.01 in test [9]; 1.57 in test [10]; -0.926 in test [11]; 0.0793 in [13]; -0.0449 in [14]. Besides, the composite z-score in test [15] worked out at 0.627; in [16], 2.08; in test [17], 0.625; in test [18], 0.895; in test [19] it was 1.21; in test [20], 1.09. The z-score in test [2] was -1.25. Besides, in test [12], the composite Z-score was -0.388 (inactive).

Turning to `COCCOC(=O)N1C(=O)[C@@]2(c3cc(C#CCC(C(=O)OC)C(=O)OC)ccc31)[C@H](c1ccccc1OCCO)N1[C@H](c3ccccc3)[C@H](c3ccccc3)OC(=O)[C@H]1[C@@H]2C(=O)Nc1nc2ccccc2s1`, the composite z-score is 0.678 in test [1]; 0.691 in [3]; 1.29 in test [4]; 0.522 in test [5]; -0.0134 in [6]; -0.0146 in test [7]. Further, the composite z-score in [8] is 0.185; in test [9] it was 1.99; in test [10], 2.06; in [11], 0.757; in test [13], 0.261; in test [14] it was -0.0048. Further, the composite z-score in test [15] was determined as 0.324; in test [16], 1.93; in test [17], 1.47; in test [18] it was 1.31; in [19] it was 0.554; in test [20], 1.12. Also, in [2], the z-score was -1.11. Also, the composite Z-score in [12] was 0.794 (inactive).

Turning to `COc1ccc(C#Cc2ccc3c(c2)[C@]2(C(=O)N3)[C@H](c3ccc(OCCO)cc3)N3[C@H](c4ccccc4)[C@H](c4ccccc4)OC(=O)[C@H]3[C@@H]2C(=O)Nc2nc3ccccc3s2)cc1`, the composite z-score in test [1] was determined as 1.34; in test [3], 0.776; in test [4] it was 1.57; in test [5], 0.446; in test [6] it was 0.104; in test [7], 0.0711. In addition, the composite z-score was 0.83 in test [8]; 0.0329 in test [9]; 1.52 in [10]; 0.562 in test [11]; 0.217 in test [13]; -0.0267 in test [14]. Moreover, the composite z-score in test [15] is 0.645; in test [16] it was 2.22; in [17] it was 0.534; in [18], 1.29; in [19] it was 0.57; in test [20] it was 1.13. In test [2], this compound gave a z-score of -2. The composite Z-score in test [12] was -0.0127 (inactive).

On to `COc1ccc([Si](C)(C)[C@H]2[C@H](CC(=O)N(CCO)Cc3ccccc3)O[C@@]3(C(=O)N(Cc4cccc(N5C(=O)c6cccc7cccc5c67)c4)c4ccccc43)[C@@H]2C)cc1`, for which the composite z-score is 0.9 in test [1]; 0.45 in test [3]; 0.847 in [4]; -0.0174 in test [5]; -0.107 in test [6]; -0.165 in [7]. The composite z-score was 0.0857 in test [8]; 0.389 in test [9]; 0.942 in test [10]; 0.375 in [11]; -0.0821 in test [13]; -0.154 in test [14]. The composite z-score in [15] was 0.519; in [16], 0.934; in test [17], 0.228; in test [18], 0.75; in [19], -0.108; in [20], 1.09. In test [2], this compound showed a z-score of -4.25. In addition, the composite Z-score in [12] is -0.025 (inactive).

Take `CS(=O)(=O)CCOC(=O)C1=CC(c2ccc(CO)cc2)=CC(c2cccs2)N(Cc2cccc(OC(F)(F)F)c2)C=C1C(=O)OCCS(C)(=O)=O` (stereo not given): the composite z-score in test [1] was 0.869; in test [3] it was 0.192; in test [4] it was 1.75; in test [5], 0.707; in [6] it was 0.0044; in test [7], -0.102. The composite z-score is -0.475 in test [8]; 0.796 in test [9]; 0.904 in test [10]; 0.735 in test [11]; 0.152 in test [13]; -0.0259 in test [14]. Also, the composite z-score in [15] turned out to be 0.664; in [16] it was 1.68; in test [17], 0.442; in test [18] it was 1.13; in test [19] it was 0.217; in test [20] it was 0.911. For the same compound, in [2], the z-score was -2.19. For the same compound, in test [12], the composite Z-score was -0.0662 (inactive).
